We go through ten molecules from PubChem BioAssay (NCATS).

“And” between values parts separate entries of the source, which are not always exact repeats. Identical values can stand only once. Records with an inconclusive call do not appear. The source made the active and inactive calls. Unless noted, calls come from the whole dose curve; as a rule, active = well fitted curve in the direction sought with a large enough effect; inconclusive = small, poorly fitted or top-dose-only effect, or another doubt; inactive = no such curve, though single readings can be large; an effect the other way counts as inactive or inconclusive.

Assay [1] in a line: Cell Viability - H-4-II-E (AID 543).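 Note: cells exposed to compound for 40 hours; nearly all actives have a fitted effect of over 35% in size.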 Note: potency is the fitted concentration of half-maximal effect. In outline: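 AC50 from Hill-modelled qHTS concentration-response curves. H-4-II-E rat hepatoma cells in complete medium, 40 hr exposure at 37 °C, viability by CellTiter-Glo ATP luminescence.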
Assay [2] can be described thus: Cell Viability - Renal Proximal Tubule (AID 545).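 Note: cells exposed to compound for 40 hours; 0% = DMSO only and -100% = 100 µM tamoxifen; nearly all actives have a fitted effect of over 40% in size.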 To be noted: renal proximal tubule cells viability, primary cells of rat origin; activity change, negative = cytotoxicity: at 91.7 µM (top of the series). The method, boiled down: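 Primary rat renal proximal tubule cells (1000/well) were treated with compounds for 40 hr at 37 °C in complete medium. Intracellular ATP was measured by CellTiter-Glo luminescence, and AC50 values came from Hill-equation fits of concentration-response data.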

The nature of assay [3]: Cell Viability - LYMP2-001 (AID 921). Note: nearly all actives have a fitted effect of over 70% in size. Note: potency is the fitted concentration of half-maximal effect. The method, boiled down: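 Human lymphoblastoid cells (Coriell), 2500 per well, were preincubated 5 hr at 37 C, then exposed to compounds in complete medium for 24 hr at 37 C. Cellular ATP was read by CellTiter-Glo luminescence; AC50 from Hill fits of concentration-response data.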
Assay [4] can be described thus: MultiTox-Fluor Cytotoxicity Assay - LYMP1-001 - Live Cells (AID 947).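 Note: 0% = DMSO only and full inhibition = tetraoctylammonium bromide control.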
The nature of assay [5]: Cell Viability - LYMP2-003 (AID 965).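 For activity change, negative = cytotoxicity: 0% = DMSO only and full effect = 92 µM tetraoctylammonium bromide.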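 Note: cells exposed to compounds for 24 h before reading; nearly all actives have a fitted effect of over 50% in size.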 Note: potency is the fitted concentration of half-maximal effect. The method, boiled down: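 Human lymphoblastoid cells (2500/well) were pre-incubated 5 hr at 37 C, then exposed to compounds over a concentration range for 24 hr at 37 C. Intracellular ATP was read by CellTiter-Glo luminescence; AC50 came from Hill-equation fits.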
The nature of assay [6]: Cell Viability - LYMP2-004 (AID 966).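 For activity change, negative = cytotoxicity: plate controls were DMSO only for no effect and tetraoctylammonium bromide control for full effect.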 Note: nearly all actives have a fitted effect of over 65% in size. Note: potency is the fitted concentration of half-maximal effect. In outline:
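Viable-cell number estimated from ATP luminescence (CellTiter-Glo) in 2500 human lymphoblastoid cells/well after 24 hr at 37 C with compound. AC50 fitted to the standard Hill equation.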

A short description of assay [7]: Cell Viability - LYMP2-005 (AID 967). Note: potency is the fitted concentration of half-maximal effect. In outline: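 CellTiter-Glo luminescence (cellular ATP) read-out; LYMP2-005 lymphoblastoid cells, 2500/well, 5 h pre-incubation, then 24 h compound exposure at 37 C in complete medium. Tetraoctylammonium bromide positive control; AC50 by standard Hill fit.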
The nature of assay [8]: Cell Viability - LYMP2-011 (AID 969). Note: nearly all actives have a fitted effect of over 60% in size. Note: potency is the fitted concentration of half-maximal effect. The method, boiled down:
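Cells seeded at 2500 per well rest 5 hr before compound addition, then incubate 24 hr at 37 C. CellTiter-Glo reagent is added for 30 min at room temperature before luminescence detection.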

Assay [9] is described as follows: Cell Viability - LYMP2-019 (AID 973).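 For activity change, negative = cytotoxicity: 0% = DMSO alone and full effect = 92 µM tetraoctylammonium bromide.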 Note: nearly all actives have a fitted effect of over 55% in size. Note: potency is the fitted concentration of half-maximal effect. The method, boiled down: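 AC50 values come from Hill-equation modelling of qHTS concentration-response curves, where viability is measured as luciferase-based ATP luminescence in the lymphoblastoid line after 24 hr compound exposure in complete culture medium.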
Assay [10] is described as follows: Cell Viability - LYMP2-021 (AID 974). For activity change, negative = cytotoxicity: % is set by controls: 0 for no effect and ±100 for the full control effect.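 Note: compound exposure lasts 24 hours at 37 °C; nearly all actives have a fitted effect of over 55% in size.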 Note: potency is the fitted concentration of half-maximal effect. The method, boiled down: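 In qHTS format, compounds are tested against 2500 lymphoblastoid cells per well for 24 h; viable cell number is inferred from ATP-driven luciferase light, and Hill-equation fitting yields AC50 values.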
The nature of assay [11]: Cell Viability - LYMP2-002 (AID 977).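 Note: plate controls were DMSO only for no effect and 92 µM tetraoctylammonium bromide for full effect.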 The method, boiled down: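 Human lymphoblastoid cells (2500/well) in complete medium were preincubated 5 hr at 37 C, then exposed to compounds for 24 hr at 37 C. Intracellular ATP was read by CellTiter-Glo luminescence; AC50 came from Hill-equation concentration-response fits.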
Assay [12] in a line: Cell Viability - LYMP2-007 (AID 979).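 For activity change, negative = cytotoxicity: 0% = DMSO only and the negative end = 92 µM tetraoctylammonium bromide.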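 Note: cells exposed to compound for 24 h before reading; nearly all actives have a fitted effect of over 60% in size.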 Note: potency is the fitted concentration of half-maximal effect. In outline: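 Measured via luciferase-based ATP quantitation: lymphoblastoid cells, 24 hr compound exposure at 37 C, AC50 from Hill fits.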
Assay [13] can be described thus: Cell Viability - LYMP2-012 (AID 982).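 For activity change, negative = cytotoxicity: 0% = DMSO only and full loss = 92 µM tetraoctylammonium bromide.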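 Note: cellular ATP by luciferase luminescence where a drop means cytotoxicity; cells exposed to compound for one day before reading; nearly all actives have a fitted effect of over 55% in size.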 Note: potency is the fitted concentration of half-maximal effect.
Assay [14] is described as follows: Cell Viability - LYMP2-014 (AID 983).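 For activity change, negative = cytotoxicity: plate controls were DMSO only for no effect and 92 µM tetraoctylammonium bromide for full effect.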 Note: nearly all actives have a fitted effect of over 50% in size. Note: potency is the fitted concentration of half-maximal effect. The method, boiled down: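 Quantitative HTS in lymphoblastoid cells: 24 hr compound exposure, then CellTiter-Glo ATP luminescence. Positive control was tetraoctylammonium bromide, 6.4pM to 92 uM.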
A short description of assay [15]: Cell Viability - LYMP2-016 (AID 984). For activity change, negative = cytotoxicity: % is set by controls: 0 for no effect and ±100 for the full control effect. Note: nearly all actives have a fitted effect of over 55% in size. Note: potency is the fitted concentration of half-maximal effect. In outline:
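Human lymphoblastoid cells (LYMP2-016), 2500/well in complete medium, preincubated 5 hr at 37 C, then compound-treated 24 hr at 37 C. Intracellular ATP read by CellTiter-Glo luminescence after 30 min at room temperature; AC50 from Hill-equation concentration-response fits.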

The nature of assay [16]: Cell Viability - LYMP2-020 (AID 986). Note: nearly all actives have a fitted effect of over 55% in size. Note: potency is the fitted concentration of half-maximal effect. In outline: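 Cells at 2500 per well receive a 24 hr compound exposure at 37 C. Viability is measured as ATP-dependent luciferase luminescence, with AC50 modeled from qHTS concentration-response curves.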
Assay [17] can be described thus: qHTS assay for small molecule agonists of retinoid X receptor alpha signaling (AID 588544). Particulars: HEK293T RXRa-UAS-bla, beta-lactamase reporter, 18 h; 530 nm emission. (In general: qHTS replaces the single test concentration by a dilution series.)
In assay [18] the target is Voltage-gated inwardly rectifying potassium channel KCNH2 (Homo sapiens) (UniProt Q12809). Nature of the assay: qHTS Assay for Small Molecule Inhibitors of the Human hERG Channel Activity (AID 588834).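 Note: top concentration of the series differs between compounds; % is set by controls: 0 for no effect and ±100 for the full control effect; lower thallium flux fluorescence means stronger hERG block; nearly all actives have a fitted effect of over 50% in size.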 The method, boiled down:
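In hERG-transduced U2OS cells, dye-loaded for 1 hr at room temperature in dark, test compounds incubated 10 min at 37 °C before thallium stimulation. AC50 values derived by Hill modelling of concentration-response.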

A short description of assay [19]: qHTS assay for small molecule activators of the p53 signaling pathway (AID 651743; active = well fitted activation curve with a large enough effect in the signal ratio, not every such curve was filed as active; the % refers to the signal ratio; note: potency is the fitted concentration of half-maximal effect; for activation: % of control where 0% means no effect). To be noted: HCT-116 p53RE-bla, beta-lactamase FRET ratio, 16 h; activation: stronger effect = higher value. In outline:
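A beta-lactamase reporter under p53 response element control, stably carried by HCT-116 cells, reported pathway activation. Test compounds were applied for 16 hours at 37 C, and fluorescence was measured 2 hours after adding the B/G FRET substrate.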

A short description of assay [20]: qHTS assay for small molecule disruptors of the mitochondrial membrane potential - 1 hr assay (AID 651754; calls by dose curve; note: nearly all actives have a fitted effect of over 35% in size; note: potency is the fitted concentration of half-maximal effect). The method, boiled down:
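In this qHTS format, a 1 hr compound treatment of HepG2 cells precedes Mito-MPS staining, and membrane potential is judged from aggregate (red) against monomer (green) fluorescence intensity.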

Sequence of Voltage-gated inwardly rectifying potassium channel KCNH2 (Homo sapiens) (Q12809 whole entry, looked up): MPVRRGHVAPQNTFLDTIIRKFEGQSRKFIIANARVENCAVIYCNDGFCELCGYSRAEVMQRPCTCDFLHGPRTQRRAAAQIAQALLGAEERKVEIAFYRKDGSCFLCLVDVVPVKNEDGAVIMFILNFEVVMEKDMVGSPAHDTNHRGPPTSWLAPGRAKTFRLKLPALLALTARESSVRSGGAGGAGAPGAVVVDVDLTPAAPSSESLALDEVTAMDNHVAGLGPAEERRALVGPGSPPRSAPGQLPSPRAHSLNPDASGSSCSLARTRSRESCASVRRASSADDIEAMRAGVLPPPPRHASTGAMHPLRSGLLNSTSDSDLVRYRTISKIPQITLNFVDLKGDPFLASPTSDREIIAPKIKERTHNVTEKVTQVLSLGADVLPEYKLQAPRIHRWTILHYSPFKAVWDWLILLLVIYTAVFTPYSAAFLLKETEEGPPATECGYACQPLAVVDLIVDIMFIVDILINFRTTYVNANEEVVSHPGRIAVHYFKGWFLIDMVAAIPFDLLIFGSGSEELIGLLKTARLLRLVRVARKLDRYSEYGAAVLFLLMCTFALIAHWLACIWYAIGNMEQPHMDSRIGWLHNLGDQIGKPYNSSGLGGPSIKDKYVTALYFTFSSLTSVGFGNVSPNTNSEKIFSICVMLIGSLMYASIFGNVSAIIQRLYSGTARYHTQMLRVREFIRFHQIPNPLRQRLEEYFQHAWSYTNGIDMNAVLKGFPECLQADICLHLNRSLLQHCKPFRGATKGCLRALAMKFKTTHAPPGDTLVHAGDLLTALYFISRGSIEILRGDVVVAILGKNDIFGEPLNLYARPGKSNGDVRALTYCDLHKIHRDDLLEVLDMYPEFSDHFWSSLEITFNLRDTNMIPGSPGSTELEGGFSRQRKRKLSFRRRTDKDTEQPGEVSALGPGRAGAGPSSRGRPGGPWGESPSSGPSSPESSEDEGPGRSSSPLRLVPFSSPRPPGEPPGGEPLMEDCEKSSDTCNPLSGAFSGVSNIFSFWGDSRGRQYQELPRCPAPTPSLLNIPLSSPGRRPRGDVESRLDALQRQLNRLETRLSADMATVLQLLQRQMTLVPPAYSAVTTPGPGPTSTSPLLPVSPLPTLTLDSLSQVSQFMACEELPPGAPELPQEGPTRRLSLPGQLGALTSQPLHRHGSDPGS

Regarding `O=C1OC(=O)c2ccccc21`, the Potency entry in [1], in assay [2], in assay [3], in assay [4], in assay [5] and in [6] was “inactive” throughout. The Potency entry in assay [7], in assay [8], in assay [9], in assay [10], in assay [11] and in assay [12] was “inactive” each time. The Potency result in [13], in assay [14], in [15], in [16], in [18] and in assay [20] was “inactive” throughout. The max response in [17] was -8.02%. For the same molecule, the activation in assay [19] was -3.66% (inactive).
With `O=[N+]([O-])c1cccc(I)c1`, the Potency result in assay [1], in [2], in assay [3], in assay [4], in assay [5] and in [6] was “inactive” throughout. Besides, the Potency entry in [7], in assay [8], in assay [9], in assay [10], in assay [11] and in assay [12] was “inactive” throughout. Further, the Potency result in [13], in assay [14], in assay [15], in assay [16], in [18] and in assay [20] was “inactive” each time. In addition, the max response in [17] is -0.727%. Besides, in assay [19], the activation is -3.48% (inactive).
With `CCCCC(CC)COP(=O)(OCC(CC)CCCC)OCC(CC)CCCC` (configuration not stated), the Potency entry in [1], in assay [2], in assay [3], in assay [4], in assay [5] and in assay [6] was “inactive” throughout. Further, the Potency entry in assay [7], in assay [8], in [9], in [10], in assay [11] and in assay [12] was “inactive” in each case. Moreover, the Potency result in [13], in assay [14], in assay [15], in [16], in assay [18] and in assay [20] was “inactive” in each case. The max response in assay [17] is -2.54%. The activation in [19] is -6.02% (inactive).
In the case of `Nc1ccc(N)c(Cl)c1`, the Potency result in assay [1], in assay [5], in [6], in [7], in assay [8] and in assay [9] was “inactive” in each case. Moreover, the Potency entry in assay [10], in [11], in [12], in assay [13], in [14] and in assay [15] was “inactive” each time. The Potency entry in [16] and in [18] was “inactive” in each case. In addition, the max response in assay [17] amounted to 15.5%. The activation in [19] was 1.03% (inactive). Further, the Potency in assay [20] is 7.5 µM (active).
For the molecule `Nc1cnn([C@@H]2O[C@H](CO)[C@@H](O)[C@H]2O)c(=O)n1`, the Potency result in assay [1], in [2], in assay [3], in [4], in assay [6] and in assay [7] was “inactive” in each case. Besides, the Potency entry in [8], in [9], in assay [10], in [11], in [12] and in [13] was “inactive” each time. The Potency result in [14], in assay [15], in assay [16], in [18] and in [20] was “inactive” in each case. In addition, the max response in [17] came out at 11.7%. Also, the Potency in assay [19] was 794 nM (active).
`CCCCOC(=O)COc1ccc(Cl)cc1Cl`: the Potency entry in assay [1], in [2], in [3], in assay [4], in [5] and in assay [6] was “inactive” each time. Besides, the Potency entry in assay [7], in [8], in assay [9], in [10], in assay [11] and in assay [12] was “inactive” in each case. The Potency entry in [13], in assay [14], in assay [15], in assay [16] and in [20] was “inactive” each time. Further, the max response in assay [17] is 4.2% and -8.56%. Moreover, the activation in assay [19] is -0.84% (inactive) and -2.7% (inactive).
Regarding `O=C=Nc1ccc(Cl)c(Cl)c1`, the Potency was 31.6 µM (active) in [1] and 4.22 µM (active) in assay [20]. The Potency result in [5], in assay [6], in assay [7] and in assay [18] was “inactive” in each case.
On to `Nc1cc([N+](=O)[O-])ccc1O`, for which the Potency entry in [1], in assay [2], in assay [3], in assay [4], in assay [5] and in assay [6] was “inactive” each time. For the same molecule, the Potency result in assay [7], in [8], in [9], in assay [10], in assay [11] and in assay [12] was “inactive” in each case. For the same molecule, the Potency entry in assay [13], in [14], in [15], in [16] and in assay [18] was “inactive” each time. Moreover, in assay [17], the max response is -3.91% and 2.48%. Further, in [19], the activation is -1.58% (inactive) and -3.77% (inactive). Besides, the Potency in assay [20] was 29.8 µM (active).
`O=C(O)c1ccc([N+](=O)[O-])cc1`: the Potency entry in assay [1], in [2], in assay [3], in assay [4], in assay [5] and in assay [6] was “inactive” each time. Moreover, the Potency result in assay [7], in assay [8], in assay [9], in assay [10], in [11] and in assay [12] was “inactive” in each case. The Potency entry in [13], in assay [14], in assay [15], in assay [16], in assay [18] and in [20] was “inactive” throughout. For the same molecule, in assay [17], the max response is -0.875% and -5.25%. Besides, the activation in assay [19] is -2.78% (inactive) and 0.222% (inactive).
As for `C/C=C/C=C/C=O`, the Potency in assay [3] was 39.8 µM (active); in assay [5], 39.8 µM (active); in assay [6], 31.6 µM (active); in assay [7], 39.8 µM (active); in [8] it was 50.1 µM (active); in assay [9], 39.8 µM (active). In addition, the Potency in [10] was 39.8 µM (active); in assay [12], 39.8 µM (active); in assay [13] it was 31.6 µM (active); in assay [14], 39.8 µM (active); in [15], 50.1 µM (active); in assay [16] it was 31.6 µM (active). Moreover, the Potency result in assay [4], in [18] and in assay [20] was “inactive” each time. For the same molecule, the max response in assay [17] is -9.87%.
